BAZ2B inh = blocks human BAZ2B; Potency, µM (highest dose often 114 µM), for inactives: at the top dose activity change, negative = inhibition, usual class: inhibitors; 360,000 tested, 4.4% active; AlphaScreen BAZ2B-H3K14Ac peptide displacement; Q9UIF8; also: % is scaled to controls: 0 for no effect and ±100 for the full control effect; nearly all actives have a fitted effect of over 60% in size
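AlphaScreen luminescence quantifies BAZ2B engagement of H3K14Ac peptide; the protein and biotinylated peptide are both at 50 nM final, buffer PBS pH 7.4 with 0.01% Tween-20, all steps at room temperature.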
JMJD2A Tudor inh = blocks the human JMJD2A Tudor domain; O75164; Potency, µM (doses to about 114 µM), without a hit: at the top dose activity change, negative = inhibition, actives largely listed as inhibitors; AlphaScreen JMJD2A-Tudor / H3K4me3 peptide binding; 390,000 tested, 4.4% active; also: % is scaled to controls: 0 for no effect and ±100 for the full control effect; nearly all actives have a fitted effect of over 50% in size
G9a inh = G9a (human) methyltransferase inhibition; Q96KQ7; G9a H3K9 monomethylation, AlphaScreen, 2 h; Potency, µM (titrated, usually from 102 µM), without a hit: top-dose activity, negative = inhibition, usual class: inhibitors; 350,000 tested, 8.8% active; also: % is scaled to controls: 0 for no effect and ±100 for the full control effect; nearly all actives have a fitted effect of over 75% in size
Target sequence (Q96KQ7 913-1193 limits assumed): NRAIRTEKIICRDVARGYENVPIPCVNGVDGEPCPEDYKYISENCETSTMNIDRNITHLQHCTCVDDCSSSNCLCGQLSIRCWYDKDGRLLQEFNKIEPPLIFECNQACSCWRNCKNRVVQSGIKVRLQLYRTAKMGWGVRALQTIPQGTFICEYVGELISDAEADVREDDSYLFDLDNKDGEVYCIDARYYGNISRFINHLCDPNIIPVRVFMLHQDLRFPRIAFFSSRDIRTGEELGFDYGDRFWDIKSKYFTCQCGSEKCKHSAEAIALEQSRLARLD
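Enzyme 20 nM + cpd, 15 min RT; add b-H3K9 pep 500 nM / SAM 20 uM; 2 h RT; anti-H3K9me1 Ab 0.5 ug/mL + SA donor / anti-rabbit acceptor beads 20 ug/mL each, 10 min; AlphaScreen read.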
PLK1 PBD inh = inhibitors of human PLK1 polo-box domain binding. P53350. Plk1 PBD binding of FITC phosphopeptide, fluorescence polarization. Potency, µM, without a hit: max response, negative = inhibition, actives largely listed as inhibitors. 360,000 tested, 2.8% active. AID 720504; also: series mostly up to about 57 µM; % is scaled to controls: 0 for no effect and ±100 for the full control effect; nearly all actives have a fitted effect of over 65% in size
ALOX12 inh = inhibitors of human 12S-lipoxygenase ALOX12. P18054. purified 12hLO, xylenol orange hydroperoxide absorbance. Potency, µM (doses to about 108 µM), without a hit: top-dose activity change, negative = inhibition, actives largely listed as inhibitors. 580,000 tested, 1.1% active. AID 1671190; also: % is scaled to controls: 0 for no effect and ±100 for the full control effect
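Purified human 12hLO (150 nM final) in 25 mM Hepes, 0.01% Triton X-100, pH 7.0 was preincubated 15 min at room temperature with compound. Then 40 uM arachidonic acid was added, 30 min. Hydroperoxide was read by Fe-XO absorbance ratio 573/405 nm.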
HP1b chromo inh = inhibitors of HP1-beta chromodomain binding to methylated histone tails | P83916 | AlphaScreen HP1-beta / biotin-H3K9me3 peptide binding | Potency, µM (series often up to 114 µM), for the others: at the top dose activity change, negative = inhibition, usual class: inhibitors | 390,000 tested, 0.56% active | AID 540317; also: nearly all actives have a fitted effect of over 70% in size
Target sequence (P83916 whole entry, looked up): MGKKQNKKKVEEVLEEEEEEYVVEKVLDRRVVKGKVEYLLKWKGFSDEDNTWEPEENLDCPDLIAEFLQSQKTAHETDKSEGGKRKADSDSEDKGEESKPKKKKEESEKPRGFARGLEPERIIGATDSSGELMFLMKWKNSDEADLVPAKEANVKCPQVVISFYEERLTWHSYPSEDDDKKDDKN
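AlphaScreen: HP1-beta (50 nM) preformed 30 min with biotin-H3(1-18)K9me3 peptide (50 nM) in PBS pH 7.4, 0.01% Tween-20. Compound added for 30 min at RT, then streptavidin donor/nickel chelate acceptor beads (10 ug/mL) for 30 min.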
* marks the source's active call; other numbers are inactive results; u = inconclusive; x = no result given; ! = not confirmed by another sample; [ ] = dose if it differs, or a comment. Compounds with a hit are over-represented: about 9% of the library has one in this group of screens. Calls follow the shape of the dose curve; as a rule, active = well fitted curve in the direction sought with a large enough effect; inconclusive = small, poorly fitted or top-dose-only effect, or another doubt; inactive = no such curve, though single readings can be large; an effect the other way counts as inactive or inconclusive. Potency is read from the fitted curve at half-maximal effect.

SMILES	BAZ2B inh	JMJD2A Tudor inh	G9a inh	PLK1 PBD inh	ALOX12 inh	HP1b chromo inh
Cc1cccc(S(=O)(=O)NNC(=O)c2sc(C)nc2C)c1	-22%	10µM*	u	0%	-12%	6%
COc1cc(CO)cc(Br)c1OCC(=O)O	-4%	u	50µM*	u	u	30%
O=[N+]([O-])c1ccc(S(=O)(=O)NN=C2CCCCC2)cc1	x	-8%	x	-17%	-1%	-13%
CCNc1nc(SC(C)C(=O)NC(=O)NC2CC2)nc2ccccc12 (configuration not stated)	x	x	x	x	0%	x
CC(C)(C)NC(=O)CN(Cc1ccc2c(c1)OCO2)C(=O)CCC(=O)Nc1nccs1	-21%	-2%	40µM*	-3%	-1%	39%
Cc1ccn2c(=O)nc(SCC(=O)NCc3ccccc3Cl)nc2c1	-32%	-28%	u	-11%	-16%	4%
O=C(COC(=O)c1ncc(Cl)c(Cl)c1Cl)Nc1ccc(Cl)cn1	-14%	-32%	45µM*	-15%	u	5%
O=[N+]([O-])c1cccc(-n2cccc2/C=N/Nc2nc(N3CCCCC3)nc(N3CCCCC3)n2)c1	x	u	32µM*	-5%	2%	u
CCOc1cc(/C=C2\SC(=O)N(c3ccc(O)cc3)C2=O)ccc1O	-11%	-16%	13%[12.7 µM]	40%	u	12%
Cn1c(Cc2ccccc2)nnc1SCC(=O)c1ccc(Br)s1	-8%	-20%	u	21µM*	-4%	3%
CCC1CCCCN1CCCNC(=O)c1c(O)nc2ccccn2c1=O (configuration not stated)	-17%	-9%	79µM*	-2%	-23%	23%
COc1ccc(-n2ncc3c(NCC(C)C)ncnc32)cc1	-2%	-3%	-13%[59 µM]	-9%	6.3µM*	29%
Nc1nc(-c2ccc3ccccc3c2)cs1	u	-36%	50µM*	-20%	0%	-36%
C=CCCC(=O)Nc1nc(C)c(-c2csc(Nc3ccc(Cl)cc3Cl)n2)s1	u	u	7.1µM*	-5%	u	u
COc1ccc(-c2nc3n(c(=O)c2C#N)CCS3)cc1	19%	4%	-33%	-20%	-6%	13%
O=C(Nc1ccccc1Cl)NC1(C(=O)NCCCN2CCOCC2)CCCCC1	3%	-15%	-6%	-8%	-2%	47%
CN1CCN(CCCN2c3ccccc3Sc3ccc(C(F)(F)F)cc32)CC1	35µM*	u	16µM*!	-5%	u	u
CC(=O)Oc1oc(-c2ccccc2)nc1C=Nc1ccccc1	-5%[57.1 µM]	-18%	50µM*	u	-1%	37%
Nc1nc2c(F)c(F)c(F)cc2s1	-2%	-14%	18µM*	27µM*	u	3%
COc1ccc(NC(=S)N/N=C2/CCCc3c(C)cc(C)cc32)cc1	-6%	-24%	3%[59 µM]	-8%	0%	-2%
CCOc1cc(/C=C2/C(=O)ON=C2C)ccc1OCc1ccc(F)cc1	-24%	5%	u	u	u	10%
Cc1cc(C(=O)N/N=C\c2cc(C(C)(C)C)c(O)c(C(C)(C)C)c2)n[nH]1	-11%	u	40µM*	-5%	5%	-17%
CSc1ccccc1C(=O)Nc1cc(C)ccc1C	-2%	-11%	40µM*	-13%	-5%	22%
O=C(Nc1cc(Sc2nc3ccccc3s2)cc([N+](=O)[O-])c1)c1ccccc1F	-38%	u	-11%	-5%	-21%	-8%
CN(Cc1cccc(F)c1)C(=O)CSc1nnc(C2CC2)n1C1CC1	10%	-4%	4%[0.501 µM]	-13%	15%	36%
SMILES	BAZ2B inh	JMJD2A Tudor inh	G9a inh	PLK1 PBD inh	ALOX12 inh	HP1b chromo inh
COc1ccccc1OC(C)C(=O)Nc1ccc2c(c1)OCCO2 (configuration not stated)	-4%	-18%	32µM*	1%	-6%	-14%
CSc1ccccc1NC(=O)c1cc2ncc(Br)cn2n1	56µM*	u	35µM*	u	-27%	-10%
O=C(Nc1ccc(-n2cnnn2)cc1)C(c1ccccc1)c1ccccc1	-4%	-2%	-1%	1%	0%	47%
CCOC(=O)N1CCN(S(=O)(=O)N2CCCC(C(=O)NCc3ccc(F)cc3)C2)CC1 (configuration not stated)	-11%[57.1 µM]	1%	-4%	-1%	2%	39%
OCC1OC(n2nc3ccccc3n2)C(O)C(O)C1O (configuration not stated)	13%	-1%	-8%	-8%	16%	31%
c1ccc2c(OCCCCN3CCCC3)cccc2c1	56µM*	40µM*	35µM*	-1%	-24%	u
CCCC(=O)Nc1ccc(NC(=S)NC(=O)c2cccs2)cc1	u	-12%	32µM*	u	u	39%
CC1CCN(S(=O)(=O)N2CCCC(C(=O)NCc3ccc(F)cc3)C2)CC1 (configuration not stated)	-12%	11µM*	13%	27µM*	6%	-20%[57 µM]
CCOC(=O)c1c(C)[nH]c(NC(=O)NNC(=O)c2ccccc2Cl)c1C	4%	-16%	19%[2.33 µM]	-9%	-1%	33%
O=[N+]([O-])c1cc(F)c2cccnc2c1O	11µM*	10µM*	8.9µM*	u	-7%	11%
N#Cc1c(N)sc(=S)c2c1CCCC2	40µM*	u	7.1µM*	u	0%	u
Cc1ccsc1C(=O)N1CCCC(c2nnnn2C)C1 (configuration not stated)	x	x	x	x	-8%	x
O=C(Cc1cccs1)N(Cc1ccncc1)C1CC1	x	x	x	x	-24%	x
O=C1CC(N(O)c2ccccc2)C(=O)N1c1ccc(Cl)c(Cl)c1 (configuration not stated)	-13%	-13%	50µM*	-27%	u	18%
CCN=C1SC(C(=O)Nc2cccc(C(=O)O)c2)CC(=O)N1CC (configuration not stated)	7%	-30%	u	-2%	0%	53%
COc1cc(C(=O)Nc2scc(-c3ccccc3)c2C(=O)O)cc(OC)c1OC	0%	-18%	x	-17%	-3%	27%
Cc1cccc(C(=O)O/N=C2\CCCc3ccccc32)c1	81%	69%	174%	-1%	1%	104%
Cc1ccc(S(=O)(=O)NC2=C(N3CCN(c4ccccc4F)CC3)C(=O)c3ccccc3C2=O)cc1	10µM*	8.9µM*	-8%[0.501 µM]	-3%	-20%	14µM*!
O=C(O)/C=C/C(=O)Nc1ccc2nccnc2c1	-14%	-12%[57.1 µM]	50µM*	-13%	-13%	35%
CCN1CCCC1CNC(=O)c1cc(OC)c(OC)c(OC)c1 (configuration not stated)	11%	5%	-5%[59 µM]	-7%	-13%	29%
CC1CCN(CCOc2cc(Cl)ccc2Cl)CC1	50µM*	3.5µM*	u	-8%	u	u
